Assay outcomes from PubChem.
Rows were chosen to be rich in hits. Some 4.1% of all compounds tested hit in one or more screens of this group.
DAX1 inh-1 – inhibitors of DAX1 repression of SF-1 activated StAR promoter | HEK293T StAR-luciferase reporter, SF-1/DAX-1 repression relief | inhibition, % at 6.8 µM | hit rate 1.1% among 370,000 | AID 652010;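 active means inhibition above the mean over all tested compounds plus 3 SD, cut at about 3.6% in these data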;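 further: 0% = DAX-1 cells with DMSO and 100% = cells lacking DAX-1 with DMSO; higher inhibition means more luminescence from relief of DAX-1 repression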
hcDAF-12 act – activators of H. contortus DAF-12 nuclear receptor; hit rate 1.4% among 370,000; AID 652067; HEK293 hcDAF-12 lit1-tk-luc reporter, luminescence; 0% DMSO, 100% Δ7-dafachronic acid; activation, % at 6.8 µM;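 active means activation above the mean of all tested compounds plus 3 SD, cut at about 5.5% in these data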;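 further: 100% = response to 3 µM Δ7-dafachronic acid high control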
ssDAF-12 act – activators of S. stercoralis DAF-12 nuclear receptor; HEK293 ssDAF-12/GRIP1 lit1-tk-luc reporter, luminescence; % of 3 µM dafachronic acid response; activation, % at 6.8 µM; hit rate 1% among 370,000; AID 652126;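 active means activation above the mean over all tested compounds plus 3 SD, cut at about 0.9% in these data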;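 further: 0% = DMSO-only wells and 100% = 3 µM delta7-dafachronic acid wells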
DAX1 inh-2 – NR0B1 (DAX1) inhibition; inhibition, % at 6.75 µM; HEK293 Gal4-DAX1 luciferase reporter, luminescence; P51843; hit rate 0.99% among 340,000;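 active means inhibition above the mean over all tested compounds plus 3 SD, cut at about 4.2% in these data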;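 further: 0% = DAX1-transfected cells with DMSO and 100% = empty-vector control cells with DMSO; inhibition shows as a rise in luminescence from relieved DAX1 repression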
Target sequence (P51843 207-470 limits assumed): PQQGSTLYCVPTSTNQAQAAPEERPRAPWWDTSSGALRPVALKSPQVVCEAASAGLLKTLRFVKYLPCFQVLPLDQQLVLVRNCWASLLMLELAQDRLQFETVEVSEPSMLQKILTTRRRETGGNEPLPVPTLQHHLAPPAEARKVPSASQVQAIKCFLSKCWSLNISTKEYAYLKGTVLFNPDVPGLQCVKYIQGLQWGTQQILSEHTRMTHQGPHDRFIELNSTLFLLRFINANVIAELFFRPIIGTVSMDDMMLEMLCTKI
hgDAF-12 ag – agonists of H. glycines DAF-12 nuclear receptor. HEK293 GAL4-hgDAF12 UAS-luciferase reporter, agonist luminescence; normalized to butyrate control. activation, % at 6.8 µM. hit rate 1.8% among 370,000. AID 687014;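 active means activation above a cutoff set at the mean of all screened compounds plus 3 SD, cut at about 10% in these data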;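 further: 0% = DMSO wells and 100% = sodium butyrate wells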
DAX1 inh confirm – confirmation of human DAX1 (NR0B1) inhibitors; shares compounds with DAX1 inh-1; HEK293T StAR-promoter luciferase reporter, SF-1/DAX-1 repression; inhibition, % at 6.8 µM; hit rate 87% among 2,400;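 active means inhibition above the average of every tested compound plus 3 SD, cut at about 3.8% in these data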;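 further: 0% = DAX-1 cells with DMSO and 100% = no DAX-1 control cells with DMSO; active compounds raise luminescence by relieving repression of the StAR reporter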
SF1 mutant ctr – counter-screen for DAX1 inhibitors: nonselective inhibitors with SF-1 AF2 mutant. shares compounds with DAX1 inh-1. HEK293 StAR-luciferase, luminescence. inhibition, % at 6.8 µM. hit rate 78% among 2,400. AID 652136;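 active means inhibition above the mean of all tested compounds plus 3 SD, cut at about 3% in these data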;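 further: 0% = DAX-1 transfected cells with DMSO and 100% = cells without DAX-1 with DMSO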
LXRb hcDAF ctr – LXR-beta agonism as hcDAF-12 counter-screen; shares compounds with hcDAF-12 act; HEK293 Gal4-LXR tk-luc reporter, luminescence, 24 h; normalized: DMSO 0%, positive control 100%; activation, % at 6.8 µM; 3,400 tested, under 10 active; AID 743027;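 active means mean percent activation of the reporter above a cutoff set as the average over tested compounds plus their standard deviation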
Target sequence (P55055 whole entry, looked up, the tested form may be a part): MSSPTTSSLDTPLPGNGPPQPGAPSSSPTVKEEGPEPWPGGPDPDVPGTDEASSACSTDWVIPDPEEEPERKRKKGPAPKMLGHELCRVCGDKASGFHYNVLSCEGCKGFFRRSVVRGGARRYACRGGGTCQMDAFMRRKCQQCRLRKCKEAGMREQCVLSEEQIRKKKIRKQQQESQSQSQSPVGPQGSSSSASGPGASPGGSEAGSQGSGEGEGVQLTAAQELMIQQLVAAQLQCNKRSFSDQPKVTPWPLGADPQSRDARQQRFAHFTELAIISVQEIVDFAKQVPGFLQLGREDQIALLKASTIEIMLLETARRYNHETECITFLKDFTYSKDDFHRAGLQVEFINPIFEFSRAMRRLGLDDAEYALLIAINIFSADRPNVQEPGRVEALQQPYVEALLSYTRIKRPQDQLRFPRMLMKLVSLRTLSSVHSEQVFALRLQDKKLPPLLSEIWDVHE
hcDAF12 ag – confirmation of H. contortus DAF-12 agonists. HEK293 hcDAF-12 lit1-tk-luc reporter, luminescence; % of Δ7-dafachronic acid response. activation, % at 6.8 µM. hit rate 61% among 3,400. AID 743032. shares compounds with hcDAF-12 act;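 active means mean activation across triplicate tests above the threshold derived from the earlier primary screen, cut at about 5.5% in these data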;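 further: 0% = DMSO only wells and 100% = 3 µM Δ7-dafachronic acid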
hgDAF12 ag – confirmation of H. glycines DAF-12 agonists | HEK293 GAL4-hgDAF12 luciferase reporter, agonist mode; percent of butyrate response | AID 743050 | shares compounds with hgDAF-12 ag | activation, % at 6.8 µM | hit rate 80% among 3,300;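 active means mean activation over triplicate wells above the hit cutoff derived from the earlier primary screen, cut at about 11% in these data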;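 further: 0% = DMSO low control and 100% = 2 mM sodium butyrate high control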
LXR ag 2 – activates human LXR-beta, counter-screen for DAF-12 agonists | AID 743051 | 3,300 tested, under 10 active | HEK293 Gal4-LXR luciferase reporter, 24 h | activation, % at 6.8 µM | shares compounds with hgDAF-12 ag;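 active means mean activation of the triplicate above a set limit carried over from the primary screen, none filed active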
The depositor's hits bear a star; . = not tested or not shown.

SMILES	DAX1 inh-1	hcDAF-12 act	ssDAF-12 act	DAX1 inh-2	hgDAF-12 ag	DAX1 inh confirm	SF1 mutant ctr	hgDAF12 ag	LXR ag 2	others
CN(CC(=O)Nc1cccc(F)c1)C(=O)c1cn2ccccc2n1	0	-2	0	1	0	.	.	.	.
CC(C)N1CCC(=NNC(=O)c2cccs2)CC1	9.6*	6.1*	1.5*	1	14*	2	2	4	0
CC(C)N1CCc2c(sc(NC(=O)C(F)F)c2-c2nc3ccccc3s2)C1	.	0	-2	.	5	.	.	.	.
NS(=O)(=O)c1ccc(OCCCN2CCC(C(O)(c3ccccc3)c3ccccc3)CC2)cc1	0	-2	-2	.	-2	.	.	.	.
COCC1CCN(C(=O)c2cc(COc3ccc4c(c3)CCCC4)on2)C1 (stereo unspecified)	-1	-2	-1	-1	-1	.	.	.	.
Cc1ccccc1Nc1nc(N)c2ccccc2n1	5.3*	7.1*	0	1	19*	12*	5.6*	17*	1	LXRb hcDAF ctr=1;hcDAF12 ag=5
CSc1nnc(NC(=O)c2ccc(S(=O)(=O)N(C)C)cc2)s1	0	-1	-1	-1	4	.	.	.	.
O=S(=O)(Nc1nc2ccccc2nc1NCc1ccco1)c1ccc(Cl)cc1	0	0	-1	0	1	.	.	.	.
Cc1cccc(NC(=S)N/N=C/c2cccc(O)c2)c1C	-2	-2	-2	-3	2	.	.	.	.
Cc1c(C(=O)NC2CCOC2)oc2c(F)cccc12 (stereo unspecified)	5.7*	5	0	3	14*	6.4*	3.3*	13*	0
FC(F)(F)c1cc(Cl)c2nc(-c3ccccc3)cn2c1	6.6*	18*	2.8*	3	20*	15*	7.4*	23*	1	LXRb hcDAF ctr=2;hcDAF12 ag=17*
Cc1nc(SCC(=O)N(C)c2ccccc2)[nH]c(=O)c1C	.	0	-2	.	-5	.	.	.	.
Cc1ccc2nc(-c3ccc(NC(=O)C(C)N4C(=O)c5ccccc5C4=O)cc3)sc2c1 (stereo unspecified)	6.2*	8.6*	1	3	21*	8.8*	5.8*	13*	1	LXRb hcDAF ctr=1;hcDAF12 ag=5
CC1Sc2ccc(C(=O)Nc3ncccc3O)cc2NC1=O (stereo unspecified)	13*	5	0	2	18*	8.3*	3.2*	15*	1
COC(=O)C[C@H]1C[C@@H]2c3cc(NS(=O)(=O)c4ccc(OC)cc4)ccc3O[C@@H]2[C@H](CO)O1	-1	-2	-1	4	1	.	.	.	.
Cc1c(C(=O)N/N=C/c2ccoc2)cccc1[N+](=O)[O-]	0	0	-1	1	1	.	.	.	.
CCCCCn1cc(CCC(=O)Nc2ccc(Oc3cccnc3)cc2)c2ccccc21	0	-1	-1	.	1	.	.	.	.
Cn1ncc([N+](=O)[O-])c1C(=O)Nc1ccc(-c2nc3ccccc3o2)cc1	0	-1	-1	0	8	.	.	.	.
Cc1cccc2cc(/C=N/Nc3ccc(C(=O)O)cc3)c(Cl)nc12	8.9*	6.0*	0	4	19*	37*	15*	25*	1
CC(C)Oc1cccc(C(=O)NC2=NCCS2)c1	5.0*	1	0	1	15*	5.9*	4.1*	11*	0
O=C(Nc1cccc(C(F)(F)F)c1)O[C@@H]1CC[C@@]23CCCN2C(=O)CCC[C@H]3C1	.	-2	-2	.	1	.	.	.	.
CCC(CO)Nc1ncnc2c1cnn2-c1ccc(OC)cc1 (stereo unspecified)	5.1*	3	0	1	16*	8.4*	4.4*	9	1
CCCCc1c(-c2ccccc2OC)ncn1Cc1ccccc1C	-2	-3	-2	.	-2	.	.	.	.
Cc1cc(C)n2cc(COc3ccc4ccccc4c3)nc2n1	6.3*	8.0*	1	2	17*	15*	8.8*	17*	1	LXRb hcDAF ctr=1;hcDAF12 ag=6
O=C(CCCc1ccccc1)Nc1ccc2c(c1)OCCO2	6.1*	8.2*	1	1	22*	9.0*	4.9*	15*	1	LXRb hcDAF ctr=1;hcDAF12 ag=9.1*
SMILES	DAX1 inh-1	hcDAF-12 act	ssDAF-12 act	DAX1 inh-2	hgDAF-12 ag	DAX1 inh confirm	SF1 mutant ctr	hgDAF12 ag	LXR ag 2	others
O=C(NC1=NCCS1)c1cccc(OC(F)F)c1	5.0*	1	0	4.8*	16*	14*	9.6*	14*	1
CC(C)S(=O)(=O)N1CCCC(c2cc(C(=O)NCc3ccccc3)no2)C1 (stereo unspecified)	-2	-2	-1	.	4	.	.	.	.
c1ccc(-c2cc(-c3ccccc3)on2)cc1	5.7*	12*	1.7*	3	18*	18*	12*	18*	1	LXRb hcDAF ctr=1;hcDAF12 ag=8.0*
CC(C)CSc1ncccc1-c1nc2ccccc2[nH]1	-1	-2	-1	.	-1	.	.	.	.
Cc1ccnc(NC(=O)CCC(=O)N(CC(=O)NCCc2ccccc2)c2ccccc2F)c1	0	-2	-2	-1	2	.	.	.	.
C/C(=N/NC(=O)c1ccc2c(c1)OCO2)c1ccc(NC(=O)c2ccc(F)cc2)cc1	5.8*	5.7*	-1	2	14*	6.3*	2	6	0
COc1ccc(/C=N/Nc2cc(OC)ncn2)cc1	6.5*	9.2*	2.2*	-1	14*	15*	7.2*	16*	1	LXRb hcDAF ctr=1;hcDAF12 ag=9.4*
CC(C)Nc1ncnc2c1cnn2-c1ccccc1	5.4*	4	0	0	17*	7.2*	4.2*	12*	1
Cc1ccc(NC(=O)N2CCc3ccccc3C2)cc1C	6.6*	4	-1	2	14*	8.6*	5.5*	13*	0
COc1cccc(C(=O)/C=C2\Sc3ccccc3N2C)c1	5.4*	13*	2.6*	1	28*	11*	10*	22*	1	LXRb hcDAF ctr=2;hcDAF12 ag=9.1*
CN(C)C(=O)c1cccc(-c2cnc3c(NC=O)cc(-c4ccccc4N(C)C)cn23)c1	1	0	-1	.	0	.	.	.	.
Cc1cnc(NC(=O)COc2ccc3c(c2)CCC3)s1	13*	6.1*	1.3*	1	25*	14*	5.3*	25*	1
